Source: PubChem BioAssay (NCI)
Where “and” joins values, the source holds several entries; their conditions need not be identical. Equal entries are not always repeated. The panel holds about 83,000 compounds, 20% with a hit somewhere; the sample as a whole holds those more often.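 The endpoint reported here, percent growth, reads 100 for growth as untreated, 0 for no net growth and -100 for all cells dead.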 Unmarked numbers belong to inactive results. Calls of active or inactive are those of the source. The calls were made as follows: active = growth percent below 10; inactive = the rest.

Columns and labels:
Assay in all cases: NCI-60 one-dose screen, 48 h (100 = growth as untreated, 0 = no growth, -100 = all killed)
Settings in all cases: 10 µM unless noted
T-47D breast = tested on: T-47D breast
BT-549 breast = tested on: BT-549 breast
MDA-MB-435 melanoma = tested on: MDA-MB-435 melanoma
SW-620 colon = tested on: SW-620 colon
MCF7 breast = tested on: MCF7 breast
HCT-116 colon = tested on: HCT-116 colon
HCC-2998 colon = tested on: HCC-2998 colon
KM12 colon = tested on: KM12 colon

SMILES | growth (T-47D breast) | growth (BT-549 breast) | growth (MDA-MB-435 melanoma) | growth (SW-620 colon) | growth (MCF7 breast) | growth (HCT-116 colon) | growth (HCC-2998 colon) | growth (KM12 colon)
CN(C)CCN1C(=O)c2c(c3c4ccccc4n4c3c3c2c2ccccc2n3C2CC(O)C(O)C4(C)O2)C1=O (configuration not stated) | 30.1% | 62.9% | 32.1% | 18.5% | 6.41% (active) | 22.4% | 26.4% | 34.2%
CN1CCN(c2ccc(/C=C/C(=O)c3ccc(O)cc3)cc2)CC1 | 83.6% | 97.7% | 100% | 99.5% | 89.7% | 99.2% | 102% | 101%
Nc1[nH]nc(Nc2ccccc2)c1-c1nc2ccccc2s1 | 2.9% (active) | 38.1% | 22.8% | 15.5% | 12.4% | 3.73% (active) | 18.3% | 15.6%
Cc1ccc(-c2nc3nc(-c4ccc(Cl)cc4)nc(N4CCCNCC4)c3o2)cc1 | -36.5% (active) | 99.4% | -81.1% (active) | -81.9% (active) | -79.4% (active) | -75.6% (active) | -78.8% (active) | -88.7% (active)
O=C(O)C1C2CCC1C(O)C2 (configuration not stated) | 92.3% and 97.4% | 98.2% and 97.1% | 106% | 107% and 113% | 92% and 97.8% | 100% and 101% | 99.9% and 101% | 107% and 98.7%
O=C1/C(=C/c2cn(-c3ccccc3)nc2-c2ccccc2)SC(=S)N1c1ccc(Cl)cc1 | 82.1% | 78.2% | 74.1% | 84.4% | 82.2% | 64.1% | 76.3% | 60.5%
Nc1n[nH]c2cccc(C#Cc3cccc(C(=O)Nc4ccc(CN5CCOCC5)c(C(F)(F)F)c4)c3)c12 | 6.17% (active) | 23.7% | 38.7% | 49.3% | 33.4% | 13.3% | 26.9% | 19%
Cc1ccc(S(=O)(=O)OC[C@@]2(C)CC[C@]3(C)CC[C@]4(C)C(=CC[C@@H]5[C@@]6(C)CCCNC(C)(C)[C@@H]6CC[C@]54C)[C@@H]3C2)cc1 | -82.8% (active) | 76.5% | -89.9% (active) | -81.9% (active) | -61.6% (active) | -80.6% (active) | -92.3% (active) | -91.7% (active)
COc1ccc(-c2nc(Cl)c3c(C)nn(-c4ccc(F)cc4)c3n2)cc1 | 102% | 123% | 112% | 103% | 105% | 96.5% | 103% | 104%
COc1ccc2c(c1)c(-c1nc(-c3c[nH]c4c(Cl)nccc34)cs1)cn2C | -4.46% (active) | 98.8% | 98.3% | 103% | 8.44% (active) | 92.7% | 74.6% | 30.8%
c1ccc(-c2cc(-c3cc(-c4ccccc4)on3)no2)cc1 | 85.2% | 99.4% | 102% | 51.5% | 49.1% | 41.8% | 94.2% | 92.8%
CC1=CC=C(NC(=O)/C=C/c2ccccc2)CC1Nc1nccc(-c2cccnc2)n1 (configuration not stated) | 48.1% | 74.5% | -48.5% (active) | 27% | 18% | 14.5% | 70.5% | 26.4%
O=C(CN1C(=O)S/C(=C\C(Cl)=C\c2ccccc2)C1=O)NC1C=CS(=O)(=O)C1 (configuration not stated) | 4.56% (active) | 2.33% (active) | -31.4% (active) | -36.4% (active) | 11.1% | -62.3% (active) | 65.6% | 16.4%
C=CCOc1ccc(/C=C2\SC(=S)N(CCc3ccc(O)cc3)C2=O)cc1 | 82.8% | 93.6% | 77.5% | 88.9% | 86.5% | 99.6% | 114% | 91.5%
COc1ccccc1/C=C1\COc2ccc(O)c(O)c2C1=O | 11.6% | 24.2% | 8.84% (active) | 3.71% (active) | 14.8% | 8.37% (active) | 69.7% | 20.8%
Cc1ccccc1SSc1ccccc1C | 101% | 83.9% | 110% | 55% | 56.1% | 55% | 128% | 96.9%
COc1cc(/C=C2\C(=O)N(CCCCn3c4ccccc4c(=O)c4ccccc43)c3ccccc32)cc(OC)c1O | 66.1% | 51.1% | 6.24% (active) | 47.4% | 22.8% | 57.6% | 92.4% | 58.4%
COc1ccc(Nc2ncnc3ccc(-c4cncc(NS(C)(=O)=O)c4)cc23)cc1Cl | -13.6% (active) | 24.5% | 49.1% | 37.7% | 15% | 19.1% | 49.3% | 61%
CSc1nnc(-c2cc3c([nH]c4ccccc43)c(-c3cccc(O)c3)n2)n1-c1ccc(C)cc1 | 24.5% | 34.5% | -49.5% (active) | 30% | 5.16% (active) | 23.8% | 54.2% | 26.3%
C=C1C(=O)O[C@@H]2[C@H]3[C@H](COC(C)=O)[C@@H](OC(C)=O)C[C@H]3C(=C)[C@@H](O)C[C@@H]12 | 90.5% | 94.2% | 101% | 84.4% | 76.8% | 75.7% | 109% | 99.8%
C/C(=C(\c1ccc(OCCN2CCOCC2)cc1)c1ccc(OC(=O)C2CCCCC2)cc1)c1ccc(Cl)cc1 | 66.5% | 91.3% | 94.4% | 96.6% | 79.8% | 78.7% | 94.2% | 98.8%
C=C(c1ccc(C(=O)O)cc1)c1cc2c(cc1C)C(C)(C)CCC2(C)C | 93.8% and 75.7% | 55.4% | 95.9% and 84% | 113% and 97.6% | 75.9% and 63.6% | 71.3% and 50% | 78.6% and 76.1% | 59.2% and 36.3%
O=S(=O)(Nc1cc(Sc2cccc3cccnc23)c(O)c2ccccc12)c1ccc(F)cc1 | -40.3% (active) | 30.7% | 7.68% (active) | -69.3% (active) | -53.4% (active) | -88.5% (active) | 40% | 16.5%
CCCN1C(=O)/C(=c2\sc3n(c2=O)NC2C(N=3)N(CC)C(=O)N2CC)c2ccccc21 (configuration not stated) | 26.2% | 62.8% | -10.6% (active) | 31.5% | 17.5% | 15.6% | 30.4% | 30.3%
CNC(=O)c1cc(Oc2ccc3nc(NC(=O)Nc4ccc(C(F)(F)F)cc4)sc3c2)ccn1 | 44.8% | 62.3% | 40.9% | 37.9% | 42% | 7.67% (active) | 104% | 65%
O=C(Cn1cc(CN2CCN(c3ccnc4cc(Cl)ccc34)CC2)nn1)Nc1cccc([N+](=O)[O-])c1 | 75% | 85.6% | 98.7% | 95% | 89.1% | 101% | 106% | 85.4%
N=c1ccccn1CCO | 103% | 113% | 113% | 114% | 102% | 100% | 94.6% | 112%
C[C@@H]1CC[C@@H]2[C@@H]1[C@H](OC(=O)/C=C/c1ccccc1)[C@]1(c3ccccc3)C[C@@H](NC(=O)CO)[C@@]2(C)O1 | 93.3% | 114% | 100% | 104% | 79.4% | 100% | 104% | 94.8%
C=C1C(=O)O[C@H]2[C@H]1CC/C(COC(=O)NCCCCNC(=O)OC/C1=C/CC[C@@]3(C)O[C@H]3[C@H]3OC(=O)C(=C)[C@@H]3CC1)=C\CC[C@@]1(C)O[C@@H]21 | 9.48% (active) | -40% (active) | -25.6% (active) | -27.8% (active) | 9.53% (active) | -65.2% (active) | 89.5% | 88.2%
